Laboratory results as given in PubChem BioAssay AID504850 (National Center for Advancing Translational Sciences (NCATS), 2011).
Hit rate of the full screen: of about 2,300 compounds, about 1,200 (52%) were called active. Another 34% or so got no clear call; they are omitted. Calls follow the shape of the dose curve; as a rule, active = well fitted inhibition curve with a large enough effect; inconclusive = small, poorly fitted or top-dose-only effect, or effect the other way; inactive = no such curve, though single readings can be large or run the other way. So high a share suggests a set chosen from earlier hits. This is one part of the list.

assay: Confirmation screen for delayed death inhibitors of the malarial parasite plastid, 48 hour incubation; also: nearly all actives have a fitted effect of over 65% in size; settings: P. falciparum-infected erythrocytes, luciferase growth; series mostly up to 28.7 µM; activity change, negative = inhibition: at the top concentration
Method in brief: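 Single-generation (48 h, 37 C) exposure of integrated firefly luciferase-reporter P. falciparum in red cells, 0.1% parasitemia at 2% hematocrit, Albumax-supplemented RPMI. Falling luciferase signal marks parasite growth inhibition.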
% is scaled to controls: 0 for no effect and ±100 for the full control effect; potency is read from the fitted curve at half-maximal effect.

SMILES | activity change, negative = inhibition | Potency
Cc1ccc(NC2=C/C(=N\S(=O)(=O)c3cccs3)c3ccccc3C2=O)c(C)c1 |  | 0.282 µM (active)
Cc1cc(Sc2nnc(/N=C/N(C)C)s2)c2ccccc2n1 |  | 10 µM (active)
COc1cccc(CN(C)Cc2cc(=O)oc3c(C)c(C)ccc23)c1 | -26.2% (inactive) | 
Cc1cc(F)ccc1S(=O)(=O)Nc1ccccc1C(=O)Nc1ccccc1-c1nc2ccccc2[nH]1 |  | 5.62 µM (active)
O=C(NNc1c2ccccc2nc2ccccc12)C(O)c1ccccc1 (configuration not stated) |  | 12.6 µM (active)
O=C(CCl)Nc1ccc2c(c1)OCO2 |  | 2.24 µM (active)
CC(=O)O[C@@]12CO[C@@H]1C[C@H](O)[C@@]1(C)C(=O)[C@H](O)C3=C(C)[C@@H](OC(=O)C(O)[C@@H](NC(=O)OC(C)(C)C)c4ccccc4)C[C@@](O)([C@@H](OC(=O)c4ccccc4)[C@H]21)C3(C)C (some centres not stated) |  | 0.141 µM (active)
CC(NC(=O)CCl)c1ccccc1Br (configuration not stated) |  | 2.24 µM (active)
Cc1cccc(C2Nc3ccccc3C(=O)N2c2ccccc2)n1 (configuration not stated) | -25.3% (inactive) | 
C/C(=C\C(=O)OCCCCCCCCC(=O)O)C[C@@H]1OC[C@H](C[C@@H]2O[C@H]2[C@@H](C)[C@H](C)O)[C@@H](O)[C@H]1O |  | 1.12 µM (active)
CCOc1ccc2c(c1)sc(N)[n+]2Cc1cc(C)cc2cccnc12 |  | 5.62 µM (active)
CCC(C)(C)NC(=O)C(c1cccc(OC)c1OC)N(CC(C)C)C(=O)CCC(=O)Nc1cc(C)on1 (configuration not stated) |  | 10 µM (active)
O=C(Nc1ccccc1SCC1CSc2nc3ccccc3c(=O)n21)c1ccccc1Cl (configuration not stated) |  | 11.2 µM (active)
CCOC(=O)c1c(-c2cccc(C)c2)csc1NC(=O)c1c(-c2ccccc2)noc1C |  | 11.2 µM (active)
COc1ccc2[nH]cc(C(=O)CCl)c2c1 |  | 12.6 µM (active)
CC(=O)NC[C@@H]1CN(c2ccc(N3CCOCC3)c(F)c2)C(=O)O1 | -19.4% (inactive) | 
O=C(/C=C/c1ccccc1)/C=C/c1ccccc1 |  | 11.2 µM (active)
CCOC(=O)CC(Nc1nc(N2CCOCC2)nc(N2CCOCC2)n1)c1ccccc1Cl (configuration not stated) |  | 6.31 µM (active)
CCCN1C(=O)c2ccccc2NC1c1ccc(OC)cc1O (configuration not stated) |  | 12.6 µM (active)
CCC(C)[C@H](NC(=O)[C@H](Cc1ccccc1)n1c(=O)[nH]c2ccccc2c1=O)C(=O)NCC1CCC(C(=O)O)CC1 (some centres not stated) |  | 12.6 µM (active)
CS(=O)(=O)c1ccc(-c2nnc(NC(=O)c3ccc(S(=O)(=O)N4CCCC4)cc3)o2)cc1 |  | 14.1 µM (active)
COc1cc(Cn2nnc3ccccc32)ccc1O |  | 12.6 µM (active)
CCCN(CCC)S(=O)(=O)c1ccc(C(=O)NCc2ccco2)cc1 |  | 12.6 µM (active)

SMILES | activity change, negative = inhibition | Potency
N#Cc1cccc(NC(=O)Cn2c3[n+](c4ccc(C(F)(F)F)cc42)CCCCC3)c1 |  | 4.47 µM (active)
CC(C)c1ccc(NC(=O)c2cc(S(=O)(=O)N3CCCC3)c[nH]2)cc1 |  | 12.6 µM (active)
COC(=O)c1cc(=O)n(Cc2cccs2)c(=Nc2ccccc2)s1 | -6.3% (inactive) | 
CS(=O)(=O)N1CCN(c2ccc(NC(=O)c3ccc([N+](=O)[O-])o3)cc2)CC1 |  | 11.2 µM (active)
Cc1c(Cl)cccc1NC(CC(=O)c1ccccc1)C(=O)O (configuration not stated) | -3.76% (inactive) | 
O=C(NNc1ccnc2cc(Cl)ccc12)C1CCCCC1 |  | 0.891 µM (active)
CC(C)C[C@@H](CN=[N+]=[N-])N1CCN(C)CCC1=O | -2.87% (inactive) | 
COc1ccc(-c2nnc3ccc(SCC(=O)Nc4nc5ccc(C)cc5s4)nn23)cc1OC |  | 1.26 µM (active)
CCOC(=O)c1c(-c2ccc(C)cc2C)csc1NC(=O)CSc1nnnn1C |  | 4.47 µM (active)
Cc1ccc(C(=O)Nc2ccccc2SCC2CSc3nc4ccccc4c(=O)n32)cc1 (configuration not stated) |  | 11.2 µM (active)
Nc1nonc1-n1nnc(C(=O)N/N=C/c2cccc(Cl)c2)c1-c1ccc2c(c1)OCO2 |  | 0.126 µM (active)
COCCCNC(=O)c1cc2cc3cc(OC)ccc3nc2o1 |  | 5.01 µM (active)
CCC(=O)NC(=S)Nc1ccc(NC(=O)c2ccc(C)c([N+](=O)[O-])c2)cc1 |  | 14.1 µM (active)
Cc1[nH]c(=O)[nH]c(=O)c1S(=O)(=O)N1CCCC(C(=O)N2CCN(c3cccc(C(F)(F)F)c3)CC2)C1 (configuration not stated) |  | 12.6 µM (active)
Cc1onc(NC(=O)c2ccc([N+](=O)[O-])o2)c1Br |  | 12.6 µM (active)
O=C(c1ccc(CS(=O)c2ccccc2Cl)o1)N1CCN(c2ccccn2)CC1 (configuration not stated) |  | 11.2 µM (active)
COc1ccc(NC(=O)N2CCCc3cc(C)ccc32)c(OC)c1 |  | 14.1 µM (active)
CCC/C(=N\NC(=O)c1ccco1)c1ccc(Cl)s1 |  | 11.2 µM (active)
COc1ccccc1-c1cc(C(=O)N/N=C/c2cccs2)c2ccccc2n1 |  | 5.62 µM (active)
CCC1OC(=O)C[C@@H](O)[C@H](C)[C@@H](OC2OC(C)CC(N(C)C)C2O)[C@@H](CC=O)C[C@@H](C)C(=O)/C=C/[C@]2(C)OC2C1C (some centres not stated) |  | 11.2 µM (active)
O[C@@H]1[C@@H](O)C=C2CCN3Cc4cc5c(cc4[C@H]1C23)OCO5 (some centres not stated) |  | 1.58 µM (active)
O=C(c1ccc2c(c1)N(Cc1cccc(Cl)c1)C(=O)c1ccccc1S2(=O)=O)N1CCN(c2ccccn2)CC1 |  | 3.98 µM (active)
N#Cc1ccccc1S(=O)(=O)N1CCC(C(=O)NCc2ccccc2CN2CCCC2)CC1 |  | 12.6 µM (active)

SMILES | activity change, negative = inhibition | Potency
CCCCCCn1ccc(=N)cc1 |  | 7.08 µM (active)
CCOc1cc(/C=C2\CN(CC)C/C(=C\c3ccc(O)c(OCC)c3)C2=O)ccc1O |  | 3.98 µM (active)
C[N+]1(CCCCSc2ccc(O)cc2)CCCCC1 |  | 7.08 µM (active)
COc1ccc(/C=C/C(=O)c2ccccc2)cc1Cn1nnc2ccccc21 |  | 10 µM (active)
COC(=O)c1ccccc1SC1CC(=O)N(c2ccccc2)C1=O (configuration not stated) | -4.09% (inactive) | 
CCN1CCN(c2ncnc3c2c(-c2ccccc2)cn3-c2ccc(F)cc2)CC1 |  | 12.6 µM (active)
COc1ccc(Nc2cccc(Cl)c2)c(C(=O)O)c1 | -15.3% (inactive) | 
CC(=O)Nc1ccc(NC(=O)c2ccc(C3SCC(=O)N3CCc3ccccc3)cc2)cc1 (configuration not stated) |  | 8.91 µM (active)
CSc1ccc(/C=C/C(=O)c2ccc(NC(=O)C(C)C)cc2)cc1 |  | 15.8 µM (active)
Cc1cc2nsnc2c(S(=O)(=O)N2CCN(C)CC2)c1C | -4.46% (inactive) | 
O=C(Cc1cn2ccsc2n1)Nc1nc2c(s1)CCCC2 | -7.92% (inactive) | 
CN1CCN(c2ncnc3c2c(-c2ccccc2)cn3-c2ccc(F)cc2)CC1 |  | 11.2 µM (active)
Cc1ccc(-n2nnnc2Sc2nc([N+](=O)[O-])nn2C)cc1C |  | 3.55 µM (active)
Cc1cccc(N(C)C(=O)CN(C)S(=O)(=O)c2ccc3c(c2)c(=O)n(C)c(=O)n3C)c1 |  | 12.6 µM (active)
COc1ccc(NC(=O)Cc2coc3cc(C)c(C(C)C)cc23)cc1S(=O)(=O)N1CCOCC1 |  | 12.6 µM (active)
CC1CCN(C(=O)Cn2c(=O)oc3cc(S(=O)(=O)N4CCCCC4)ccc32)CC1 |  | 15.8 µM (active)
COc1ccccc1/C=C/C(=O)/C=C/c1ccccc1O |  | 1.41 µM (active)
COc1ccc(C(=O)NCCc2c[nH]c3ccccc23)cc1[N+](=O)[O-] | -4.64% (inactive) | 
O=C(CCCO)NNc1c2ccccc2nc2ccccc12 |  | 11.2 µM (active)
O=C(NCc1cccnc1)/C(=C\c1ccc(-c2cccc(Cl)c2)o1)S(=O)(=O)c1ccccc1 |  | 12.6 µM (active)
COc1ccc(N2CCc3c(C)nc4c(OC)cc(OC)cc4c32)c(OC)c1 |  | 11.2 µM (active)
CCCc1c(C)c2cccc(C)c2[nH]c1=O | -16.3% (inactive) | 
O=C(Nc1ccc(N2CCN(C(=O)c3ccccc3)CC2)cc1)c1ccc([N+](=O)[O-])o1 |  | 5.01 µM (active)

SMILES | activity change, negative = inhibition | Potency
CCc1c(C)nc2nc(SCc3ccccc3Cl)[nH]n2c1=O | -18.3% (inactive) | 
CCCCCCC1C(C#N)=C(N)OC2=C1C(=O)CCC2 (configuration not stated) | -17.8% (inactive) | 
CC1S/C(=N/N=C/c2ccco2)N(Cc2ccccc2)C1=O (configuration not stated) | -10.7% (inactive) | 
Cc1cc(OCC(=O)N2CCCC2)cc(C)c1Cl | -29.2% (inactive) | 
Cc1ccc(-c2csc3nc[nH]c(=O)c23)cc1 | -1.08% (inactive) | 
CN1c2ccccc2-c2nc3ccccc3n2C1c1cccs1 (configuration not stated) |  | 7.08 µM (active)
Cc1csc(NC(=O)Cc2coc3cc(C)c(C(C)C)cc23)n1 |  | 14.1 µM (active)
CCCNC(=O)c1nnsc1S(=O)(=O)c1ccc(Cl)cc1 | -15.3% (inactive) | 
Cc1ccc(-c2csc3ncn(CC#N)c(=O)c23)cc1C | -28.7% (inactive) | 
O=C(Nc1ccc(N2CCCCC2)c(Cl)c1)c1cccnc1 |  | 11.2 µM (active)
CCO[C@H]1OC(C(=O)N2CCN(Cc3ccccc3)CC2)=C[C@@H](c2ccc(C(F)(F)F)cc2)[C@@H]1CCCO |  | 4.47 µM (active)
Oc1ccc(-c2n[nH]c(=S)n2-c2ccc3c(c2)OCCO3)c(O)c1 |  | 0.708 µM (active)
COc1ccc(NC(=O)[C@H](Cc2c[nH]c3ccccc23)NC(=O)[C@@H]2Cc3ccccc3CN2)cc1 |  | 7.94 µM (active)
COc1ccc(C)cc1N(CC(=O)Nc1ccc(S(=O)(=O)N2CCCC2)cc1)S(C)(=O)=O |  | 15.8 µM (active)
CC1CCN(CCNC(=O)C2CCN(S(=O)(=O)c3cccc4nsnc34)CC2)CC1 |  | 14.1 µM (active)
COCCN(C(=O)CCCC(=O)Nc1ccccn1)C(C(=O)NC1CCCCC1)c1ccc(C)cc1 (configuration not stated) |  | 11.2 µM (active)
CC1CCC(NC(=O)CN(C)S(=O)(=O)c2ccc3c(c2)c(=O)n(C)c(=O)n3C)CC1 (configuration not stated) |  | 10 µM (active)
Nc1nc(C2CC2)c(Sc2sc(N)nc2C2CC2)s1 | -10.8% (inactive) | 
COc1ccccc1NC(=O)c1oc2ccccc2c1NC(=O)C1CC1 |  | 8.91 µM (active)
Cc1c(Cl)ccc2c(C(=O)O)cc(-c3ccccc3)nc12 | 13.9% (inactive) | 
c1ccc(Cn2nnc3c(N4CCCCCC4)ncnc32)cc1 |  | 14.1 µM (active)
Cc1ccc(-n2nnnc2SCC(=O)Nc2ccccc2-c2ccccc2)cc1C | -14.7% (inactive) | 
Cc1cccc(C)c1NC(=O)CCCn1nc(C)c2c(C)n(-c3ccccc3)nc2c1=O |  | 12.6 µM (active)
